According to PubChem BioAssay (Tox21):
Records with an inconclusive call do not appear. Calls of active or inactive are those of the source. Unless noted, calls come from the whole dose curve; as a rule, active = well fitted cell-killing curve with a large enough effect in the repeat runs; inconclusive = weak or mixed curves, or effect the other way; inactive = no such curve, though single readings can be large or run the other way.

biological target: Bile acid receptor (Homo sapiens) (UniProt Q96RI1); experiment: qHTS assay to identify small molecule antagonists of the farnesoid-X-receptor (FXR) signaling pathway (AID 743217; active = well fitted inhibition curve with a large enough effect in the signal ratio in the repeat runs, not every such curve was filed as active; the % refers to the signal ratio); settings: HEK293T FXR-UAS-bla, beta-lactamase ratio, CDCA-stimulated, 16 h; series mostly up to 62.6 µM; activity change, negative = inhibition: at the top concentration
In short: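 Read-out: beta-lactamase FRET fluorescence (LiveBLAzer B/G substrate, 2 h, room temperature) in GeneBLAzer FXR-UAS-bla HEK 293T cells. Compounds were co-dosed with 50 uM chenodeoxycholic acid (final) and incubated 16 h at 37 °C.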
% is set by controls: 0 for no effect and ±100 for the full control effect.

Sequence of Bile acid receptor (Homo sapiens) (Q96RI1 whole entry, looked up): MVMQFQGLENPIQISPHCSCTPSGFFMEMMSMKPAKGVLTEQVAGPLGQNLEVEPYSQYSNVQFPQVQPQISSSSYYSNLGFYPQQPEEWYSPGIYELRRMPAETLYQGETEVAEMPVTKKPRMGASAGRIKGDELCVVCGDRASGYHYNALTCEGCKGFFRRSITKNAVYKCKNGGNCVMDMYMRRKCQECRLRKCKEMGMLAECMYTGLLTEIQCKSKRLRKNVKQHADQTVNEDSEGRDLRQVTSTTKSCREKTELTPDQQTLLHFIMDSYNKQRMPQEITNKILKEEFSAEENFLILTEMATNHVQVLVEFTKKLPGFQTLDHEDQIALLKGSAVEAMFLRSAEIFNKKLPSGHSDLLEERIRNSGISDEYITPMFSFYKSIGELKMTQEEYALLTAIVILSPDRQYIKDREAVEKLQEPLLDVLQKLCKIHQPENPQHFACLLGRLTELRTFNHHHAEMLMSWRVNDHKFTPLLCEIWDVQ

Row | Compound | activity change, negative = inhibition
1 | Cc1cnc[nH]1 | 0.263% (inactive)
2 | Fc1cc(Br)ccc1CBr | 6.85% (inactive)
3 | NC(=S)C(N)=S | -9.81% (inactive)
4 | C[C@@H]1CN(C2CCC(C#N)(c3ccc(F)cc3)CC2)CC[C@]1(C(=O)O)c1ccccc1 (stereo partly specified) | 7.86% (inactive)
5 | O=[N+]([O-])c1cccc2cccnc12 | 5.2% [at 81.1 µM] (inactive)
6 | O=[N+]([O-])c1cc(Cl)c(Cl)c(Cl)c1 | 1.42% (inactive)
7 | CN(C)CCc1ccc(O)cc1 | -1.15% (inactive)
8 | CC(C)[N+](=O)[O-] | -0.297% (inactive)
9 | N#CC(Cl)(Cl)Cl | -3.78% (inactive)
10 | CCc1cc2c(s1)-n1c(C)nnc1CN=C2c1ccccc1Cl | 18.4% (inactive)
11 | C(CCOCC1CO1)COCC1CO1 (stereo unspecified) | 5.35% (inactive)
12 | Cc1cc(C)c(C(=O)P(=O)(C(=O)c2c(C)cc(C)cc2C)c2ccccc2)c(C)c1 | -3.14% (inactive)

system: not listed separately; experiment: qHTS assay to identify small molecule agonists of the farnesoid-X-receptor (FXR) signaling pathway - cell viability counter screen (AID 743218); settings: FXR-bla HEK293T viability, CellTiter-Glo luminescence, 16 h; series mostly up to 62.6 µM; viability change, negative = cytotoxic: at the top concentration; note: nearly all actives have a fitted effect of over 45% in size
In short: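 Luminescence from CellTiter-Glo, read after 30 min at RT, reports viability of GeneBLAzer FXR-UAS-bla HEK 293T cells treated 16 h with compounds in the wells used for the beta-lactamase reporter.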

Row | Compound | viability change, negative = cytotoxic
13 | Cc1cnc[nH]1 | 0.78% (inactive)
14 | OC(Cn1cncn1)(c1ccc(F)cc1)c1ccccc1F (stereo unspecified) | -1.01% (inactive)
15 | CC(=O)CC(c1ccc(Cl)cc1)c1c(O)c2ccccc2oc1=O (stereo unspecified) | -15.2% [at 81.1 µM] (inactive)
16 | ClCC(Cl)Cl | 2.76% [at 81.1 µM] (inactive)
17 | Oc1c(Cl)cccc1Cl | 1.5% (inactive)
18 | CCC1(c2ccccc2)C(=O)NC(=O)NC1=O | 19% [at 81.1 µM] (inactive)
19 | O=NN1CCCCC1 | -3.12% (inactive)
20 | CS(=O)(=O)c1cc(C(F)(F)F)ccc1C(=O)c1cnoc1C1CC1 | -3.19% (inactive)
21 | O=[N+]([O-])c1cccc2c([N+](=O)[O-])cccc12 | 23.9% [at 81.1 µM] (inactive)
22 | CCC(=O)C(CCN(C)C)(c1ccccc1)c1ccccc1 | 7.59% (inactive)
23 | CCOP(=O)(N=C1SCCS1)OCC | 0.846% (inactive)
24 | CN1CCC(O)(c2ccc(F)cc2)C(C(=O)c2ccc(F)cc2)C1 (stereo unspecified) | -28.9% (inactive)
25 | C[N+](=O)[O-] | -14.1% (inactive)
26 | O=C1OC(c2ccc(O)c(S(=O)(=O)O)c2)(c2ccc(O)c(S(=O)(=O)O)c2)c2c(Br)c(Br)c(Br)c(Br)c21 | 0.526% (inactive)
